About 3,700 (7%) of roughly 53,000 sequences were called active.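 The calls were made as follows: active = gene knockdowns whose robust z-score for IL-1 alpha signal is at least 2 or at most -2, so actives lie on both sides; inactive = the rest.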 This excerpt belongs to a sample that is enriched for actives.
Assay: Components of the Cytosolic LPS Sensing Pathway: Gene Identification via Genome-wide siRNA Screen;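 also: robust z of the log signal after scaling to non-targeting control siRNA wells of the plate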
Conditions: RAW264.7 macrophages, IL-1a HTRF, actives lie on both sides, screened at 100 nM (by protocol), cells primed 5 h with Pam3CSK4 first
In short: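 Cells (RAW264.7, 1×10^4 per well) were transfected with siRNA at 100 nM and cultured 48h at 37 degrees C. Pam3CSK4 was added for 5 hours; LipidA transfection followed for 24 hour. IL-1a was then measured by HTRF.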

Row | Sequence | z-score
1 | GGAGAACAACAAAGACAAGTT against Hoxb8 | 2.69 (active)
2 | GGGUAAUACUCUUUGGUGCTT against Olfr594 | 0.34 (inactive)
3 | CCGAAAACUUAUCUAGAAATT against BC023105 | -0.846 (inactive)
4 | GGUGGUCUACUUAGGUUUATT against Sc5d | 0.63 (inactive)
5 | CCCAAUCGGUUAAUUGUUGTT against Vcp | -2.37 (active)
6 | CGUGGUUGAACUUUGUCCGTT against C1qtnf12 | -0.569 (inactive)
7 | GGUCACAGCAAGUUAAUAATT against Ranbp9 | -2.1 (active)
8 | CGCUGCUAAGAAUCAUCUATT against Ednrb | 0.287 (inactive)
9 | GGUUUUUGAGUGGGAGACCTT against Khdc3 | -0.578 (inactive)
10 | GCUACUCAGUCUUUACUAUTT against Telo2 | -2.14 (active)
11 | UAACUGGGCUCACGUUGACTT against Pou2f1 | 0.47 (inactive)
12 | GCAGCAUGGCAAAACCACATT against Zbtb12 | -0.265 (inactive)
13 | GGAGGAAAUGAUCACAGCUTT against Ccl20 | -2.31 (active)
14 | GGUGCUAAAAAUGAGCCUUTT against Urm1 | -1.66 (inactive)
15 | GGCCAGACACUACAGGUAATT against Aldh16a1 | 0.0594 (inactive)
16 | GGCACAAUUAGCUAAGAAUTT against Abi3bp | -1.87 (inactive)
17 | GGUCUUUGCUACCAACCUGTT against Fignl1 | -2.15 (active)
18 | GGUGUGAAGGAGAAGUUCATT against Atp6v1a | 2.01 (active)
19 | GGGACAAAGAAAAUCUACUTT against Ehf | 0.637 (inactive)
20 | GGAAUUCUCUAUACCAAGATT against P2ry10b | 0.51 (inactive)
21 | GGACAGAUAGGAUUAGAGATT against Igfbp5 | 0.215 (inactive)
22 | GCAAGGACCAAAUUACAUATT against Itgb3bp | 2.45 (active)

Row | Sequence | z-score
23 | GAGAAACUAUGGCUGAAAATT against Klk1 | 0.439 (inactive)
24 | GCAACGAAGUGAAUUUGUUTT against Epha5 | -0.139 (inactive)
25 | CCACAGAUUACAUUUAUCCTT against Sephs1 | -1.19 (inactive)
26 | GCAAGACUCUACACAUCACTT against Nox4 | 0.0384 (inactive)
27 | GGAAAAGCAGACUUGCACCTT against Npm2 | 0.228 (inactive)
28 | GCCACAAUGUCCAAAAUUATT against Rab6a | -0.271 (inactive)
29 | GGUGAUGUAUUAUUAUCCATT against Defb12 | 0.277 (inactive)
30 | CCCGGAAUAAGACAAUUUCTT against Olfr788 | 0.282 (inactive)
31 | GGAGGACGUAACUAAAUCATT against Napepld | -0.934 (inactive)
32 | GCUCAAAUUGAGUCCUUAUTT against Ccdc122 | -0.548 (inactive)
33 | CCUGCUCUUCGUUAUCUUGTT against Olfr552 | 1.59 (inactive)
34 | GCCACACUUAAGUCAGACCTT against Tprn | 0.597 (inactive)
35 | GGUGGUGGGUCCAAUUUUUTT against Jpt1 | 0.411 (inactive)
36 | GGUCAGCGUGGAGUCAAUATT against Fam184b | -1.92 (inactive)
37 | GGCCUGUAAAAACUAUUGGTT against Mcpt4 | 0.122 (inactive)
38 | CGGCAUGCUGUGGAAAAAGTT against Btrc | -0.869 (inactive)
39 | GGUCAAAUCACUGAGUUUUTT against 9530080O11Rik | 1.74 (inactive)
40 | CGUGUGUUUUACCCUAAAATT against Zfp947 | 0.404 (inactive)
41 | GCUCGUUCUUCGACAUCUUTT against Stard3 | -0.946 (inactive)
42 | GGCCAGGUAUAAAUAUAUATT against Dusp8 | 4.51 (active)
43 | CGAACAAGCCAUGUUUACATT against Gvin1 | 0.811 (inactive)
44 | GGCUUGAUGAAGAGAAUAUTT against Oog4 | -1.45 (inactive)

Row | Sequence | z-score
45 | GGAAAUCAGCUGUGAAAAATT against Fbxl20 | -0.628 (inactive)
46 | CUGGAUGCAUUAACUUCUUTT against Olfr1219 | 0.326 (inactive)
47 | GGUUCGACGAAGAUCAGAGTT against Akap1 | -0.634 (inactive)
48 | GGUGCUGAUUGACCUAACATT against Wdtc1 | -2.24 (active)
49 | GCCGAUGAUACCAAACCGATT against Oser1 | 0.151 (inactive)
50 | CGGGAAGUAAACAUUUCCATT against Rassf6 | 0.527 (inactive)
51 | GCCAGGAGUACUGUAUAUATT against Spint1 | -0.366 (inactive)
52 | GGCCAAAGAGUUCAGCCUATT against Prrx2 | -0.29 (inactive)
53 | GGGCCUAUCUGAAAGUUUATT against Nrm | -0.262 (inactive)
54 | GGGACUCUUCUACGAGUUUTT against Lims2 | 0.836 (inactive)
55 | GGUGUUUGGGCGGUUUGAATT against Snx15 | -2.25 (active)
56 | GCCUAAGUUCUAGCAAAAUTT against Spata31d1d | 0.514 (inactive)
57 | GCCAAACUGCGUCUGAAUGTT against Rras | 0.62 (inactive)
58 | CCGACAUUUUCGUCACCAGTT against Gabra1 | -1 (inactive)
59 | CGGCCGUCAGCUUCUUUUATT against Olfr283 | -0.204 (inactive)
60 | GGUGUAGGCUGUCCAAUAATT against Rtel1 | 0.74 (inactive)
61 | GGAAGCAGAGCAGCUGUUUTT against Skiv2l | -0.567 (inactive)
62 | GAAGGGACUUCAAAGUUGATT against Ndufb10 | 3.3 (active)
63 | CGUACUAUAGUAAAUCCAGTT against Clk1 | 2.4 (active)
64 | CCUUAUACCAUAGAGAACATT against Bfar | 1.14 (inactive)
65 | GCUGUACCCGAAUGAGUUUTT against Mgat2 | 2.54 (active)
66 | GGCACUGGCAGGAAAUUACTT against Alg6 | -1.52 (inactive)

Row | Sequence | z-score
67 | GGGAUCCCGCAAAAUCAGATT against Osm | 0.63 (inactive)
68 | GCAUUGAGAUGAGAGCCUATT against Uroc1 | -0.167 (inactive)
69 | GGCUCAAAGUCCUCAGAGCTT against Atp6v1e1 | -2.15 (active)
70 | UAACAGACCAGUAAAGGCCTT against Klra21 | 0.322 (inactive)
71 | GGACAAAUACCACAAGUUGTT against Simc1 | 2.13 (active)
72 | GGCUGAUGCAGACAGUUUCTT against Brap | -0.655 (inactive)
73 | GCAGACAGAAGAACACCAGTT against 1700024G13Rik | -0.177 (inactive)
74 | CCGGAGGUUCCAACAAACUTT against Dlx1 | -0.591 (inactive)
75 | GGAUAGAAAAUCUGUGUUUTT against Trim60 | -0.401 (inactive)
76 | GGCAUUCCAGAGAAAGCGUTT against F3 | -1.33 (inactive)
77 | CGCCAUAGUUGGUUUUGUUTT against Scamp4 | 1.2 (inactive)
78 | GGCUAUGGAAAAAGAUAUGTT against Il21r | -1.02 (inactive)
79 | GGAUGAAGAUGAAAAGGAATT against Ube3a | -0.519 (inactive)
80 | CCAAAGAUACCAUUUUGCATT against Lypd8 | 0.599 (inactive)
81 | GCUGUUUUACCUUAAUCCCTT against Tnfsf18 | 0.601 (inactive)
82 | GGAAGAGGAGAGGAAGAAGTT against Dync1i1 | 1.91 (inactive)
83 | GGUGGUUUGUGUUACAUUUTT against Ifnar2 | 2.38 (active)
84 | CCUAGAUGACACUUGGGUGTT against Nup35 | -1.4 (inactive)
85 | GGAGGUGGAACAAAUAUUUTT against Emc6 | 0.361 (inactive)
86 | CGAGGAGUUGGAUUUCAGGTT against Dnmbp | -0.713 (inactive)
87 | GGAAGAAUCUGAUUCGUAATT against Snapc5 | -1.28 (inactive)
88 | GGCACGAGCUCUCAUCUUUTT against Slc27a4 | -0.752 (inactive)

Row | Sequence | z-score
89 | GCAUUUAGGUCUGAUAAAGTT against Gpr61 | 0.00391 (inactive)
90 | GGGUAUGACAACAAACUUCTT against Gabrg2 | -0.422 (inactive)
91 | GCCACCAAGUACUUUGGUUTT against Vmn1r76 | 1.34 (inactive)
92 | GCUAUUUCUGCCUUUAGUCTT against Scamp5 | -0.0682 (inactive)
93 | GGUAUCGACCACAGAUCAUTT against Plxnd1 | 1.77 (inactive)
94 | GGGUGAAGAUUCUCUACAATT against Dctn3 | -0.621 (inactive)
95 | GGAAAAACAGCUUAACACUTT against Pate4 | 0.66 (inactive)
96 | GGGAAGGGAUCCUAUAUUUTT against Lsm12 | 0.158 (inactive)
97 | GGGUUUCCAAGAAGGAAGCTT against Utp25 | 0.852 (inactive)
98 | GCCAUCGUCUACCUAUGACTT against Olfr358 | -1.85 (inactive)
99 | GGAGAAAGCUCAGCAUACATT against Usp3 | -0.484 (inactive)
100 | GCUCCUUGGGCGAUUUCAGTT against Aggf1 | 0.265 (inactive)
101 | GGUCUUAAGGAGAAAUGAATT against Cbln2 | -0.48 (inactive)
102 | GGCUUUGUCUACACUUUCATT against Olfr1308 | -1.02 (inactive)
103 | CGUAAAACUCUUAGGCAUGTT against Npm1 | 1.13 (inactive)
104 | GGUUUUCAAAGUCCUGAAUTT against Myo3a | -1.96 (inactive)
105 | GGCGGUCUUUAAGAUGCUCTT against Ubl7 | 2.12 (active)
106 | GGCUCUAAAUUUUUUGUUCTT against Derl1 | 0.532 (inactive)
107 | GGCUUUUUGUCUAACAAGUTT against Trappc13 | 0.23 (inactive)

From PubChem BioAssay AID1508600 (Functional Genomics Laboratory (NCATS/FGL), 2020)
